Measurements as given in PubChem BioAssay AID1159580 (chemical genetic matrix, 2015).
“And” between values parts separate entries of the source, which are not always exact repeats. Equal entries are not always repeated. Among all 5,500 compounds or so, about 2,000 (36%) were called active. About 18% were inconclusive and are not listed. Cut-off read from the data, not from the text of the source: active = normalized growth mostly below about 0.91 (no sharp cut-off); inconclusive = no clear call, values can overlap the other calls; inactive = mostly above about 0.92. The list shows a part of the results.

Assay: chemical genetic growth profiling, strain panel (AID 1159580);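 note: tested at 20 µM; growth read once vehicle control cultures reached saturation at 30 °C; 1 = growth at the plate median or of vehicle wells; lower values mean less growth of the strain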
Conditions: growth OD

Measured: normalized growth

CCN(CC)CCOC(=O)c1ccc(N)cc1
inactive: S. cerevisiae deletion strains, locus YJR075W, strain HOC1, active compounds read low 1.07 | S. cerevisiae deletion strains, locus YKL009W, strain mrt4, active compounds read low 0.978 | S. cerevisiae deletion strains, locus YKL068W, active compounds read low 0.987 | S. cerevisiae deletion strains, locus YKL085W, strain MDH1 (second series), active compounds read low 0.981 | S. cerevisiae deletion strains, locus YKL085W, strain MDH1, active compounds read low 0.981 | S. cerevisiae deletion strains, locus YKL160W, strain elf1, active compounds read low 1.01 | S. cerevisiae deletion strains, locus YKL190W, strain CNB1, active compounds read low 1.01 | S. cerevisiae deletion strains, locus YKR001C, strain vps1, active compounds read low 0.986 | S. cerevisiae deletion strains, locus YKR026C, strain gcn3, active compounds read low 0.99 | S. cerevisiae deletion strains, locus YKR091W, strain srl3, active compounds read low 0.988 | S. cerevisiae deletion strains, locus YLL001W, strain dnm1, active compounds read low 1.02 | S. cerevisiae deletion strains, locus YLL026W, active compounds read low 1 | S. cerevisiae deletion strains, locus YLL041C, strain sdh2, active compounds read low 0.987 | S. cerevisiae deletion strains, locus YLR027C, strain aat2, active compounds read low 0.994 | S. cerevisiae deletion strains, locus YLR039C, strain RIC1, active compounds read low 1.03 | S. cerevisiae deletion strains, locus YLR058C, strain SHM2, active compounds read low 1.01 | S. cerevisiae deletion strains, locus YLR102C, strain apc9, active compounds read low 0.986 | S. cerevisiae deletion strains, locus YLR113W, strain HOG1, active compounds read low 1.02 | S. cerevisiae deletion strains, locus YLR221C, strain rsa3, active compounds read low 0.958 | S. cerevisiae deletion strains, locus YLR258W, strain gsy2, active compounds read low 0.975 | S. cerevisiae deletion strains, locus YLR262C, strain YPT6 (second series), active compounds read low 0.991 | S. cerevisiae deletion strains, locus YLR262C, strain YPT6, active compounds read low 1.04 | S. cerevisiae deletion strains, locus YLR268W, strain sec22, active compounds read low 0.959 | S. cerevisiae deletion strains, locus YLR320W, strain mms22, active compounds read low 0.969 | S. cerevisiae deletion strains, locus YLR330W, strain CHS5, active compounds read low 1.01 | S. cerevisiae deletion strains, locus YLR342W, strain FKS1 (second series), active compounds read low 1 | S. cerevisiae deletion strains, locus YLR342W, strain FKS1, active compounds read low 1.02 | S. cerevisiae deletion strains, locus YLR357W, strain rsc2, active compounds read low 0.955 | S. cerevisiae deletion strains, locus YLR370C, strain arc18, active compounds read low 1.01 | S. cerevisiae deletion strains, locus YLR371W, strain rom2, active compounds read low 0.992 | S. cerevisiae deletion strains, locus YLR384C, strain iki3, active compounds read low 0.991 | S. cerevisiae deletion strains, locus YLR418C, strain cdc73, active compounds read low 0.975 | S. cerevisiae deletion strains, locus YML016C, strain PPZ1, active compounds read low 1.01 | S. cerevisiae deletion strains, locus YML032C, strain rad52, active compounds read low 0.99 | S. cerevisiae deletion strains, locus YML120C, strain ndi1, active compounds read low 0.989 | S. cerevisiae deletion strains, locus YML124C, strain tub3, active compounds read low 0.995 | S. cerevisiae deletion strains, locus YMR058W, strain fet3, active compounds read low 0.983 | S. cerevisiae deletion strains, locus YMR078C, strain ctf18, active compounds read low 0.992 | S. cerevisiae deletion strains, locus YMR125W, strain sto1, active compounds read low 0.962 | S. cerevisiae deletion strains, locus YMR129W, active compounds read low 0.982 | S. cerevisiae deletion strains, locus YMR205C, strain PFK2, active compounds read low 1 | S. cerevisiae deletion strains, locus YMR223W, strain ubp8, active compounds read low 0.997 | S. cerevisiae deletion strains, locus YMR231W, strain pep5, active compounds read low 0.997 | S. cerevisiae deletion strains, locus YMR263W, strain SAP30, active compounds read low 1.01 and 0.982 | S. cerevisiae deletion strains, locus YMR307W, strain GAS1, active compounds read low 0.975 and 0.992 | S. cerevisiae deletion strains, locus YNL067W, strain RPL9B, active compounds read low 1.01 | S. cerevisiae deletion strains, locus YNL071W, strain lat1, active compounds read low 0.966 | S. cerevisiae deletion strains, locus YNL128W, strain TEP1, active compounds read low 1.01 | S. cerevisiae deletion strains, locus YNL153C, strain GIM3, active compounds read low 1.01 and 0.998 | S. cerevisiae deletion strains, locus YNL175C, strain NOP13, active compounds read low 0.991 | S. cerevisiae deletion strains, locus YNL183C, strain NPR1, active compounds read low 1 | S. cerevisiae deletion strains, locus YNL197C, strain WHI3, active compounds read low 0.986 | S. cerevisiae deletion strains, locus YNL209W, strain ssb2, active compounds read low 0.975 | S. cerevisiae deletion strains, locus YNL224C, strain SQS1, active compounds read low 0.998 | S. cerevisiae deletion strains, locus YNL233W, strain BNI4, active compounds read low 1.01 | S. cerevisiae deletion strains, locus YNL248C, strain rpa49, active compounds read low 0.938 | S. cerevisiae deletion strains, locus YNL250W, strain rad50, active compounds read low 0.986 | S. cerevisiae deletion strains, locus YNL271C, strain bni1, active compounds read low 0.985 | S. cerevisiae deletion strains, locus YNL298W, strain CLA4, active compounds read low 0.99 | S. cerevisiae deletion strains, locus YNL307C, strain MCK1, active compounds read low 0.986 | S. cerevisiae deletion strains, locus YNL322C, strain KRE1 (second series), active compounds read low 0.986 | S. cerevisiae deletion strains, locus YNL322C, strain KRE1, active compounds read low 1 and 0.981 | S. cerevisiae deletion strains, locus YNR049C, strain mso1, active compounds read low 0.975 | S. cerevisiae deletion strains, locus YNR052C, strain pop2, active compounds read low 0.988 | S. cerevisiae deletion strains, locus YOL006C, strain TOP1, active compounds read low 1.04 | S. cerevisiae deletion strains, locus YOL012C, strain htz1 0.92 | S. cerevisiae deletion strains, locus YOL147C, strain pex11, active compounds read low 0.988 | S. cerevisiae deletion strains, locus YOR001W, strain rrp6, active compounds read low 1.01 | S. cerevisiae deletion strains, locus YOR061W, strain CKA2, active compounds read low 1.01 | S. cerevisiae deletion strains, locus YOR069W, strain VPS5, active compounds read low 1.01 | S. cerevisiae deletion strains, locus YOR070C, strain gyp1, active compounds read low 0.996 | S. cerevisiae deletion strains, locus YOR080W, strain dia2, active compounds read low 0.996 | S. cerevisiae deletion strains, locus YOR083W, strain WHI5 (second series), active compounds read low 0.979 | S. cerevisiae deletion strains, locus YOR083W, strain WHI5, active compounds read low 1 | S. cerevisiae deletion strains, locus YOR106W, strain vam3, active compounds read low 1.02 | S. cerevisiae deletion strains, locus YOR136W, strain idh2, active compounds read low 0.996 | S. cerevisiae deletion strains, locus YOR144C, strain elg1, active compounds read low 0.994 | S. cerevisiae deletion strains, locus YOR184W, strain ser1, active compounds read low 0.991 | S. cerevisiae deletion strains, locus YOR231W, strain MKK1, active compounds read low 1.02 | S. cerevisiae deletion strains, locus YOR265W, strain rbl2, active compounds read low 0.985 | S. cerevisiae deletion strains, locus YOR270C, strain vph1, active compounds read low 0.983 | S. cerevisiae deletion strains, locus YOR290C, strain snf2, active compounds read low 0.946 | S. cerevisiae deletion strains, locus YOR316C, strain cot1, active compounds read low 0.992 | S. cerevisiae deletion strains, locus YPL051W, strain arl3, active compounds read low 0.997 | S. cerevisiae deletion strains, locus YPL055C, strain LGE1, active compounds read low 1.03 | S. cerevisiae deletion strains, locus YPL078C, strain atp4, active compounds read low 1.02 | S. cerevisiae deletion strains, locus YPL106C, strain sse1, active compounds read low 0.929 | S. cerevisiae deletion strains, locus YPL240C, strain hsp82, active compounds read low 0.991 | S. cerevisiae deletion strains, locus YPL241C, strain CIN2, active compounds read low 0.993 | S. cerevisiae deletion strains, locus YPL256C, strain CLN2, active compounds read low 1.04 | S. cerevisiae deletion strains, locus YPR119W, strain clb2, active compounds read low 0.986 | S. cerevisiae deletion strains, locus YPR141C, strain kar3, active compounds read low 0.989 | S. cerevisiae deletion strains, locus YPR163C, strain tif3, active compounds read low 0.994 | S. cerevisiae deletion strains, locus YPR167C, strain met16, active compounds read low 0.991 | S. cerevisiae deletion strains, strain wtn01, active compounds read low 0.996 | S. cerevisiae strains, strain wild type, active compounds read low 1.01
